Assay outcomes: PubChem BioAssay, National Center for Advancing Translational Sciences (NCATS)
L3MBTL1 inh – L3MBTL1 (human) inhibition; AID 485360; Q9Y468; hit rate 0.66% among 230,000; Potency, µM (top dose mostly 57.1 µM), actives largely listed as inhibitors; AlphaScreen L3MBTL1–H3K9me1 peptide binding; note: nearly all actives have a fitted effect of over 60% in size
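AlphaScreen proximity signal between nickel-chelate acceptor and streptavidin donor beads (final 10 ug/mL) reports binding of 50 nM L3MBTL1 to 75 nM biotin-H3 K9me1 peptide; complex incubated with compounds 30 min at room temperature; cefsulodin titration as control.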
JMJD2A Tudor – blocks the human JMJD2A Tudor domain. O75164. AlphaScreen JMJD2A-Tudor / H3K4me3 peptide binding. Potency, µM (series often up to 114 µM), hits mostly inhibitors. hit rate 4.4% among 390,000. AID 504339; note: nearly all actives have a fitted effect of over 50% in size
HP1b chromo inh – HP1-beta chromodomain-methylated histone interaction inhibition; Potency, µM (highest dose often 114 µM), hits mostly inhibitors; P83916; hit rate 0.56% among 390,000; AlphaScreen HP1-beta / biotin-H3K9me3 peptide binding; note: nearly all actives have a fitted effect of over 70% in size
Target sequence (P83916 whole entry, looked up): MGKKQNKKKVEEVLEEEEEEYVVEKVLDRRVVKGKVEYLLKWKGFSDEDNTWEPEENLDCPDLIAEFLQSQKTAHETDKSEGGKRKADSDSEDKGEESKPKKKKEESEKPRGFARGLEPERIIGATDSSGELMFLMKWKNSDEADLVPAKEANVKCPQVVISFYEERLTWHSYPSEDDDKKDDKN
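Compound inhibition of the preformed complex between 50 nM HP1-beta and 50 nM biotinylated H3K9me3 peptide was read by AlphaScreen. Buffer was PBS pH 7.4 with 0.01% Tween-20. Incubations ran 30 min at room temperature, with 10 ug/mL donor/acceptor beads.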
BAZ2B block – inhibitors of human BAZ2B bromodomain | AlphaScreen BAZ2B-H3K14Ac peptide displacement | hit rate 4.4% among 360,000 | AID 504333 | Q9UIF8 | Potency, µM (highest dose often 114 µM), hits mostly inhibitors; note: nearly all actives have a fitted effect of over 60% in size
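AlphaScreen displacement: compounds (up to 110uM) incubated 30 min at room temperature with a preformed 50 nM BAZ2B/50 nM biotinylated H3K14Ac peptide complex in PBS pH 7.4 with Tween-20. Donor and acceptor beads at 10 ug/mL final added, 20 min light-protected before reading.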
JMJD2E inh – inhibitors of human JMJD2E histone demethylase. JMJD2E catalytic domain, FDH-coupled NADH fluorescence (FDH is formaldehyde dehydrogenase). AID 2147. Potency, µM (titrated, usually from 57.1 µM), hits mostly inhibitors. hit rate 1.6% among 230,000. B2RXH2; active = well fitted inhibition curve with a large enough effect, not every such curve was filed as active; inconclusive = small, poorly fitted or top-dose-only effect, or another doubt; inactive = no such curve, though single readings can be large or run the other way; note: nearly all actives have a fitted effect of over 50% in size
Target sequence (B2RXH2 1-337 limits assumed): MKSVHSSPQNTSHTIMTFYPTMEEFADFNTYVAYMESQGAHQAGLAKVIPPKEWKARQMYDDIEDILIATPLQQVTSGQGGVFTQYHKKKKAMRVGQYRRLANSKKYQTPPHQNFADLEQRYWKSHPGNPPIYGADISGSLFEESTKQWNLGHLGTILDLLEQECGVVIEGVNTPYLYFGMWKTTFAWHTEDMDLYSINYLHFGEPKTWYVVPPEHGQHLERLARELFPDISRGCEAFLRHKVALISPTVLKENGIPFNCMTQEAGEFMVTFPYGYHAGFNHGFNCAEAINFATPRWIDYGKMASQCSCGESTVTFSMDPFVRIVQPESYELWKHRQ
PI5P4Ka inh – blocks human PI5P4K alpha kinase activity; max response, %; AID 652105; PI5P4Kalpha enzyme, ADP-Glo luminescence, 60 min; hits give low values; P48426; hit rate 1.2% among 330,000; active = max response of -50% or lower; inconclusive = between -30% and -50%; inactive = -30% or higher; note: value at the top dose of about 77 µM
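Luminescence from ADP-Glo served as readout of PI5P4Kalpha activity in a qHTS format. Reaction: enzyme, substrate, compound, ATP at 5 microM final, 60 min at RT.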
Each line names hits and unclear results; the compound was inactive in the other large screens; ! = not active in a repeat. Shown are actives, neighbours in structure and some others; about 5.7% of the full set was active somewhere. Unless noted, calls come from the whole dose curve; as a rule, active = well fitted inhibition curve with a large enough effect; inconclusive = small, poorly fitted or top-dose-only effect; inactive = no such curve, though single readings can be large or run the other way.

Clc1ccc(-c2ccc(CNCc3ccccn3)o2)cc1	L3MBTL1 inh inconclusive, JMJD2A Tudor 79µM, BAZ2B block 20µM (no result: JMJD2E inh)
C#CCOCCOCCOCCNc1nc(N2CCN(C(=O)[C@H](CCC(=O)O)n3cc(CN)nn3)CC2)nc(N2CCN(C(=O)[C@H](CCCN=C(N)N)n3cc(C(N)[C@@H](C)CC)nn3)CC2)n1 (stereo partly specified)	JMJD2A Tudor inconclusive (no result: BAZ2B block, JMJD2E inh)
CC(=O)Nc1ccc(S(=O)(=O)NCCCN2CCN(Cc3ccccc3)CC2)cc1Cl	none (no result: L3MBTL1 inh)
CCn1cc(S(=O)(=O)c2ccccc2)c(=O)c2cc(C)ccc21	none (no result: L3MBTL1 inh, JMJD2E inh, PI5P4Ka inh)
Cn1ccnc1/C(=N\NC(=O)c1ccccc1)c1cccc([N+](=O)[O-])c1	L3MBTL1 inh inconclusive
Cc1ccc(-c2nc(N)s[n+]2-c2ccccc2)cc1	JMJD2A Tudor 28.2µM, HP1b chromo inh inconclusive, PI5P4Ka inh -80.0
O=S(=O)(c1cccc(C(F)(F)F)c1)N1CCN(CC(O)COCc2ccccc2)CC1 (stereo unspecified)	JMJD2A Tudor 13µM, HP1b chromo inh inconclusive (no result: BAZ2B block, JMJD2E inh)
Cc1cc2oc(C(=O)Nc3ccc(S(=O)(=O)Nc4onc(C)c4C)cc3)cc(=O)c2cc1C	none (no result: L3MBTL1 inh, JMJD2E inh, PI5P4Ka inh)
O=[N+]([O-])c1cccc(NC2=NCCC2)c1	none
COc1cc2c(cc1OC)C[N+](C)(C)CC2	JMJD2A Tudor 50µM, JMJD2E inh inconclusive
CCOc1ccc(NCc2cccn2-c2nnc(N3CCC(C(=O)NCCCN4C(C)CCCC4C)CC3)s2)cc1 (stereo unspecified)	JMJD2A Tudor 56µM, BAZ2B block 40µM (no result: L3MBTL1 inh, JMJD2E inh)
COc1ccc(N2CCN(C(=O)Cc3coc4ccc(C)cc34)CC2)cc1	JMJD2A Tudor inconclusive, HP1b chromo inh inconclusive, BAZ2B block 40µM (no result: L3MBTL1 inh, JMJD2E inh, PI5P4Ka inh)
Cc1noc(NS(=O)(=O)c2ccc(NC(=O)c3ccc(N4C(=O)c5ccccc5C4=O)cc3)cc2)c1C	BAZ2B block 50µM (no result: L3MBTL1 inh)
COc1ccc(CNC(=O)Cn2nc(C)c3c(C)n(-c4ccc(C)cc4)nc3c2=O)cc1OC	JMJD2A Tudor 89µM, BAZ2B block 79µM (no result: L3MBTL1 inh, JMJD2E inh)
O=S(=O)(NCC(c1ccco1)N1CCc2ccccc2C1)c1ccc(F)cc1 (stereo unspecified)	none (no result: JMJD2E inh)
CCOC(=O)C1CCCN(C(=O)c2ccc3nc(-c4cccc(OC)c4)oc3c2)C1 (stereo unspecified)	none (no result: L3MBTL1 inh, JMJD2E inh)
O=C(O)c1ccc(-c2ccccc2)[nH]c1=O	JMJD2E inh inconclusive, PI5P4Ka inh inconclusive (no result: L3MBTL1 inh)
COc1ccc(CNC(=O)Cn2nc(C)c3c(C)n(-c4ccccc4)nc3c2=O)cc1OC	HP1b chromo inh inconclusive (no result: L3MBTL1 inh, JMJD2E inh, PI5P4Ka inh)
O=C(Nc1nnc(S(=O)(=O)N2CCCC2)s1)c1ccccc1Cl	JMJD2A Tudor inconclusive, BAZ2B block 5µM! (no result: JMJD2E inh)
CCCCn1c(NC(=S)Nc2ccccc2)nc2ccccc21	L3MBTL1 inh 18µM, JMJD2A Tudor 40µM, HP1b chromo inh inconclusive, BAZ2B block 7.9µM
CC1(C)CC(=O)C2=C(C1)N=C1c3ccccc3C(=O)C1C2c1ccc(Cl)cc1 (stereo unspecified)	L3MBTL1 inh inconclusive, JMJD2A Tudor inconclusive, HP1b chromo inh inconclusive, BAZ2B block 13µM
CCCCCCN(C(=O)CCCCCN1C(=O)NC(c2ccc(-c3ccccc3)cc2)C(C(=O)OCc2ccccc2)=C1C)C(C)C(=O)NCCCC (stereo unspecified)	JMJD2E inh 35µM! (no result: JMJD2A Tudor, HP1b chromo inh, PI5P4Ka inh)
Cc1cc2c(s1)c1cnn(Cc3ccc(F)cc3Cl)c(=O)c1n2C	none (no result: L3MBTL1 inh, HP1b chromo inh, BAZ2B block, JMJD2E inh, PI5P4Ka inh)
O=C(O)CN1C(=O)/C(=C\c2cccc(OCc3ccccc3F)c2)SC1=S	JMJD2A Tudor inconclusive, HP1b chromo inh inconclusive (no result: L3MBTL1 inh, JMJD2E inh)
COc1cc(OC)c2c(-c3ccccc3)cc(=O)oc2c1C(CC(=O)N1CCOCC1)c1ccc(N(C)C)cc1 (stereo unspecified)	JMJD2A Tudor 31.6µM, HP1b chromo inh inconclusive, BAZ2B block 35.5µM (no result: L3MBTL1 inh)
COc1cccc(C(=O)N(Cc2sccc2C)C2CCS(=O)(=O)C2)c1 (stereo unspecified)	none (no result: L3MBTL1 inh, JMJD2E inh, PI5P4Ka inh)
O=c1oc2c3c(ccc2c2ccccc12)OCN(Cc1ccccc1Cl)C3	BAZ2B block inconclusive (no result: L3MBTL1 inh, JMJD2E inh, PI5P4Ka inh)
COc1cc(/C=N/Nc2ccccc2)ccc1O	none (no result: L3MBTL1 inh, JMJD2E inh)
CCc1ccc(/C(C)=N/NC(=O)c2ccccn2)cc1	none
COc1cccc(Nc2nc(-c3sc(C)nc3C)cs2)c1	JMJD2A Tudor inconclusive, BAZ2B block inconclusive (no result: JMJD2E inh)
Cc1ccc(/C=C2\S/C(=N/S(=O)(=O)c3cccs3)NC2=O)cc1	PI5P4Ka inh -59
Cn1ncc(Cl)c1C(=O)N1CCN(C23CC4CC(CC(C4)C2)C3)CC1	JMJD2A Tudor 89µM (no result: L3MBTL1 inh, JMJD2E inh)
CCOc1ccccc1CN(CCc1ccc2c(c1)OCO2)Cc1ccccn1	JMJD2A Tudor 3.16µM, HP1b chromo inh inconclusive, BAZ2B block 35.5µM, JMJD2E inh inconclusive
COc1ccc2c(Sc3ccc(Cl)cc3)c(C(=O)NCCCN3CCCCC3)[nH]c2c1	none (no result: L3MBTL1 inh, JMJD2E inh, PI5P4Ka inh)
